Screening data deposited in PubChem BioAssay by National Center for Advancing Translational Sciences (NCATS).
In the library only some 8.7% were active in any assay of this set; here they are far more common.
HP1b chromo inh: inhibitors of HP1-beta chromodomain binding to methylated histone tails. P83916. AlphaScreen HP1-beta / biotin-H3K9me3 peptide binding. Potency, µM (titrated, usually from 114 µM), for the others: at the top dose activity change, negative = inhibition, usual class: inhibitors. actives 0.56% (n = 390,000). AID 540317; also: nearly all actives have a fitted effect of over 70% in size
Target sequence (P83916 whole entry, looked up): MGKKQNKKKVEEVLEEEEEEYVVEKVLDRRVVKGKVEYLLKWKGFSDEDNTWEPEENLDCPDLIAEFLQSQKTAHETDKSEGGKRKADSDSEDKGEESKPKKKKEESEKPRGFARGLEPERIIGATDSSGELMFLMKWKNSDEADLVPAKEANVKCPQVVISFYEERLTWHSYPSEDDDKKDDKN
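HP1-beta protein (50 nM final) preincubated 30 min at room temperature with biotinylated H3(1-18)K9me3 peptide (50 nM) in PBS pH 7.4, 0.01% Tween-20, then compound added for 30 min. AlphaScreen streptavidin donor/nickel chelate acceptor beads (10 ug/mL final), 30 min dark, luminescence read.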
ALOX12 inh: ALOX12 (human) lipoxygenase inhibition; AID 1671190; actives 1.1% (n = 580,000); P18054; purified 12hLO, xylenol orange hydroperoxide absorbance; Potency, µM (highest dose often 108 µM), inactives show at the top dose activity change, negative = inhibition, hits mostly inhibitors; also: % is scaled to controls: 0 for no effect and ±100 for the full control effect
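Hydroperoxide product was detected by ferrous iron/xylenol orange as the 573 to 405 nm absorbance ratio. Arachidonic acid at 40 uM (final) was turned over for 30 min at room temperature by 150 nM human 12hLO, pH 7.0 Hepes buffer, after 15 min compound preincubation.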
BAZ2B inh: inhibitors of human BAZ2B bromodomain. AlphaScreen BAZ2B-H3K14Ac peptide displacement. Q9UIF8. Potency, µM (top dose mostly 114 µM), for the others: at the highest dose activity change, negative = inhibition, hits mostly inhibitors. AID 504333. actives 4.4% (n = 360,000); also: % is scaled to controls: 0 for no effect and ±100 for the full control effect; nearly all actives have a fitted effect of over 60% in size
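Multi-concentration screen (max 110 uM) measuring displacement of acetylated histone H3 peptide from BAZ2B by AlphaScreen, using 50 nM protein, 50 nM peptide and 10 ug/mL streptavidin donor plus Ni-chelate acceptor beads.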
Sfp inh: inhibitors of Bacillus subtilis Sfp phosphopantetheinyl transferase | actives 3.5% (n = 310,000) | AID 1490 | Q9F4F7 | Potency, µM, without a hit: largest response in the series, negative = inhibition, usual class: inhibitors | Biochemical Sfp PPTase activity, qHTS;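 also: the enzyme is Sfp with the accession as filed and its product quenches rhodamine fluorescence; 0% = enzyme reaction without inhibitor and -100% = no enzyme wells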
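Buffer: 50 mM Hepes-Na pH 7.6, 10 mM MgCl2, 0.01% Nonidet P-40, 0.01% BSA. Enzyme 15 nM, pre-exposed to compound 15 min; substrates then added and fluorescence change tracked over 30 min.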
G9a block: blocks human histone lysine methyltransferase G9a; G9a H3K9 monomethylation, AlphaScreen, 2 h; Potency, µM (top dose mostly 102 µM), for inactives: at the top dose activity, negative = inhibition, hits mostly inhibitors; actives 8.8% (n = 350,000); also: % is scaled to controls: 0 for no effect and ±100 for the full control effect; nearly all actives have a fitted effect of over 75% in size
Target sequence (Q96KQ7 913-1193 limits assumed): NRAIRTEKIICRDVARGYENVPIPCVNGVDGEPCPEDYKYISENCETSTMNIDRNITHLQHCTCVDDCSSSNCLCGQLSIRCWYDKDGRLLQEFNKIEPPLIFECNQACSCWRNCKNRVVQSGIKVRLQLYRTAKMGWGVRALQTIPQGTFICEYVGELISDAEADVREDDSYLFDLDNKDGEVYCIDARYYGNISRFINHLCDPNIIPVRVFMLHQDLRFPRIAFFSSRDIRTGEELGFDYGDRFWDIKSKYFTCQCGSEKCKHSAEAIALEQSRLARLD
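AlphaScreen detection with an anti-monomethyl H3K9 antibody quantified product after a 2 h room-temperature reaction containing 500 nM biotinylated H3K9 peptide, 20 µM SAM and 20 nM enzyme, which had been preincubated 15 min with compound.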
JMJD2A Tudor inh: inhibitors of human JMJD2A Tudor domain | actives 4.4% (n = 390,000) | O75164 | AlphaScreen JMJD2A-Tudor / H3K4me3 peptide binding | Potency, µM (titrated, usually from 114 µM), for the others: top-dose activity change, negative = inhibition, most hits filed as inhibitors; also: % is scaled to controls: 0 for no effect and ±100 for the full control effect; nearly all actives have a fitted effect of over 50% in size
* = called active by the depositor; u = inconclusive; x = no result shown; ! = not confirmed by another sample; [ ] = dose if it differs, or a comment. Calls follow the shape of the dose curve; as a rule, active = well fitted curve in the direction sought with a large enough effect; inconclusive = small, poorly fitted or top-dose-only effect, or another doubt; inactive = no such curve, though single readings can be large; an effect the other way counts as inactive or inconclusive. Potency is read from the fitted curve at half-maximal effect.

SMILES | HP1b chromo inh | ALOX12 inh | BAZ2B inh | Sfp inh | G9a block | JMJD2A Tudor inh
COc1ccc(C)cc1NC(=O)CN1CCN(S(=O)(=O)c2ccc(Cl)cc2)CC1 | 16% | 0% | 9% | 9% | 14µM* | -6%
Cc1c(F)cccc1NC(=O)N1CCC(OC2CCN(Cc3ccccc3)CC2)CC1 | x | 1% | x | x | x | x
COc1ccc(C(=O)NC2CCN(c3cnn(CC4CC4)c(=O)c3)CC2)cc1 | x | 57% | x | x | x | x
Cc1cccc(CNC(=O)Cc2ccc(N(Cc3ccccc3)C(=O)c3ccco3)cc2)c1 | x | -7% | x | x | x | x
COCCN1C(=O)c2ccccc2C(C(=O)Nc2ccc3c(c2)OCO3)C12CCCC2 (centres undefined) | x | 2% | x | x | x | x
O=C(CCl)c1cc2c3c(c1)CC(=O)N3CCC2 | 62% | u | u | -1% | 50µM* | -10%
CCc1nc(C#N)c(NCCc2ccc(OC)c(OC)c2)o1 | x | -2% | x | x | x | x
CCN1CCN(C(c2ccc(OC)cc2)c2c(O)cc(C)n(Cc3ccco3)c2=O)CC1 (centres undefined) | 10%[57 µM] | u | -17% | x | u | 79µM*
Fc1ccc(-n2nnc(-c3nccs3)n2)cc1 | 32% | 11µM* | 5% | -5% | 9%[59 µM] | u
COc1ccc(S(=O)(=O)c2c(O)c3ccc(C(=O)Nc4ccc(F)cc4)cc3[nH]c2=O)cc1 | -1% | 39% | -29% | 30% | 5%[59 µM] | 50µM*
CC(C)c1ccc(C2CC(=O)N3CN(C)CSC3=C2C#N)cc1 (centres undefined) | u | x | -33% | 4.5µM* | 1.6µM* | u
CC1=NN(C(N)=S)C(=O)C1N=Nc1ccccc1O (centres undefined) | 47% | 0% | 50µM* | 10% | x | 56µM*
O=C(Nc1ccc(Cl)c(Cl)c1)C1C2C=CC3(O2)C1C(=O)N(CCN1CCCCC1)C3C(=O)NC1CCCCC1 (centres undefined) | 12% | 2% | 2% | 6% | 45µM* | -13%
CC1CCc2cc(F)ccc2N1C(=S)NC1CC1 (centres undefined) | x | -23% | x | x | x | x
COc1ccc(CN2C(=O)c3cccnc3C2Nc2ccc(OC)c(Cl)c2)cc1 (centres undefined) | -16% | u | u | 3% | u | 50µM*
O=C(Nc1ccc(Cl)cc1Cl)c1ccccc1-c1ccccc1 | x | -5% | x | x | x | x
O=C(NN=C1CCCCCCCCCCC1)c1ccncc1 | 38% | -6% | u | -29% | 12%[59 µM] | 28µM*
CCC(=O)N1CCCCCCNC(=O)[C@@H]2C[C@@H](C(=O)N3CCN(c4ccccn4)CC3)C[C@@H]21 | x | 6% | x | x | x | x
COc1ccccc1N1CCN(CC(=O)c2ccc3ccn(C(C)=O)c3c2)CC1 | 41% | x | -11% | u | 11µM* | -27%
O=C(COc1cccc(Br)c1)N/N=C1\CCSC1 | 2% | 12% | -17% | 11% | -21% | 71µM*
Cc1ccc(-c2nc3c(C)cccn3c2Nc2ccccc2C)s1 | u | u | 16µM* | x | 14µM* | 45µM*
CC(=O)NC1(C)CCCN(Cc2cc(-c3cccc(N(C)C)c3)cs2)C1 (centres undefined) | x | 42%[176 µM] | x | x | x | x
COc1ccc(S(=O)(=O)N=Nc2c(O)[nH]c3ccccc23)cc1 | 61% | u | -3% | -13% | 3.2µM* | -27%
O=C(CSc1ncccn1)N1CCCCCC1 | 42% | -6% | x | x | x | 0%
CCn1cc(C#N)c(=O)n(Cc2nc(-c3ccc(F)cc3)no2)c1=O | x | -14% | x | x | x | x
SMILES | HP1b chromo inh | ALOX12 inh | BAZ2B inh | Sfp inh | G9a block | JMJD2A Tudor inh
O=C(OCC(=O)N1CCC(Cc2ccccc2)CC1)c1ccccc1NCCO | 29% | u | 13% | x | -7% | 13%
CN(CC(=O)Nc1cccc(F)c1)C(=O)CCc1ncc(-c2ccc(Cl)cc2)o1 | x | 0% | x | x | x | x
Cc1ccc(NC(=S)NCCC2=CCCCC2)cc1F | x | 5% | x | x | x | x
Cc1ccc(-n2c(Cc3cccn3C)nnc2SCC(=O)Nc2nnc(C)s2)cc1 | -7% | -7% | -30% | 6% | -7%[2.33 µM] | -33%
Oc1ccc(CCC2CCCCN2Cc2nc(Cc3cccc(F)c3)no2)cc1 (centres undefined) | x | 4% | x | x | x | x
O=C(/C=C/c1ccc(-c2ccccc2Cl)o1)c1ccccc1Br | x | 4.5µM* | x | x | x | x
CC1CCCCN1C(=O)CSc1nnc(-c2ccccc2Cl)o1 (centres undefined) | -10% | -20% | 3% | x | 13µM* | -4%
COc1cc(OC)c(OC)cc1CNc1sc2c(c1C(=O)Nc1ccccc1OC)CCC2 | 19% | -5% | -32% | x | 13µM* | u
CC(C)(C)C(=O)Nc1nnc(Cc2ccc(Cl)cc2)s1 | x | -10% | x | x | x | x
Brc1ccc2nc(-c3ccco3)c(Cc3ccccc3)n2c1 | x | 14µM* | x | x | x | x
CN=Cc1sc2ccccc2c1O | 14% | -27% | -37% | -2% | 50µM* | -23%
CCn1cc(C(=O)N[C@@H]2CN(Cc3ccccc3)C[C@H]2CN(C)C)cn1 | x | 46% | x | x | x | x
CCOc1ccc(OCC)c(NC(=O)CN2CCN(c3cccc(C)c3)C(C)C2)c1 (centres undefined) | 25µM* | u | 50µM* | u | u | 1.1µM*
CCCn1c(C)c(CC(=O)N2CCOCC2)c2c1CC(C)(C)CC2=O | x | 18% | x | x | x | x
CC(=O)N1CCC(Nc2ccc(C)cc2)CC1 | 11% | 25% | 3% | 13% | u | -20%
CCN1CCN(c2cc(C)c3cc(NC(=O)c4ccc(OC)c(OC)c4)ccc3n2)CC1 | 11% | 0% | -28% | -7% | 71µM* | -33%
COCCOC(=O)C(C#N)c1nc2ccccc2nc1N1CCN(c2ccccc2OC)CC1 (centres undefined) | x | -7% | x | x | x | x
Cc1ccc(S(=O)(=O)NN2C(=O)/C(=C\c3ccc(Cl)cc3)SC2=S)cc1 | -20% | -26% | -27% | 17% | -10% | -28%
CCc1ccccc1NC(=O)CSc1ncc(S(=O)(=O)c2ccccc2)c(N)n1 | 8% | -25% | 1% | x | 13µM* | -21%
Cc1cc(OCCN2CCCCC2)nc2ccccc12 | 5% | u | -23% | 13% | -6%[12.7 µM] | u
O=C(Cn1nnnc1-c1ccccc1)N1CCCCC1 | x | 17% | x | x | x | x
O=c1c2cc([N+](=O)[O-])ccc2nc2n1CCCC2 | -1% | 0% | -5% | -4% | 11% | -18%
COc1ccccc1OCCC(=O)Nc1ccc2c(c1)OCO2 | 23% | -1% | x | x | x | -15%
COC1=CC(=O)C(C(=O)c2ccccc2)=CC1=O | x | x | x | 40µM* | x | x
O=c1cc(-c2ccccc2)[nH]c2ccc(F)cc12 | 35% | -2% | 5% | 28% | 79µM*! | -17%
